Assay [1] is described as follows: Human pregnane X receptor (PXR) small molecule agonists, qHTS cell viability counter screen (AID 1346977). Also: nearly all actives have a fitted effect of over 50% in size. In short, it runs like this:
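In each well, the PXR reporter HepG2 line was checked for viability: CellTiter-Fluor reagent added 23hr post-dosing, fluorescence read after 1hr incubation at 37C.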

The nature of assay [2]: Caspase-3/7 induction in HepG2 cells by small molecules, qHTS assay (AID 1346978). Also: nearly all actives have a fitted effect of over 15% in size. In short, it runs like this:
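Caspase-3/7 induction was measured by Caspase-Glo 3/7 luminescence (30 min, room temperature) after a 17 hr compound exposure of wild-type HepG2 cells seeded at 2,000 per well and pre-incubated 5 hr.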
(In general: qHTS replaces the single test concentration by a dilution series.)

Assay [3] in a line: Caspase-3/7 induction in CHO-K1 cells by small molecules, qHTS cell viability counter screen (AID 1346979). Also: nearly all actives have a fitted effect of over 35% in size. Summed up: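 Following a 5hr settling period, CHO-K1 cells at 1,500 per well received DMSO-dissolved compounds. Cell viability was quantified 16hr later by CellTiter-Fluor fluorescence, measured after 1hr with reagent at 37C.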
The nature of assay [4]: Caspase-3/7 induction in CHO-K1 cells by small molecules, qHTS assay (AID 1346980). Also: nearly all actives have a fitted effect of over 15% in size. In short, it runs like this:
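Luminescent Caspase-Glo 3/7 read (30min, room temperature) quantified apoptosis induction. Cells were wild-type CHO-K1, treated with compound for 17hr at 37 C and 5% CO2.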

Assay [5] can be described thus: Caspase-3/7 induction in HepG2 cells by small molecules, qHTS cell viability counter screen (AID 1346981). Also: series mostly up to about 92 µM; nearly all actives have a fitted effect of over 30% in size. Summed up:
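Cell viability is measured as a cytotoxicity counter screen alongside the Caspase-Glo 3/7 readout in identical wells. Wild-type HepG2 cells are treated with test compounds for 16 hr at 37 C before CellTiter-Fluor addition and a 1-hr incubation.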

Assay [6] concerns the target Nuclear receptor subfamily 1 group I member 2 (Homo sapiens) (UniProt O75469). Description: Human pregnane X receptor (PXR) small molecule agonists, qHTS assay (AID 1346982). Also: nearly all actives have a fitted effect of over 35% in size. Also: potency is read from the fitted curve at half-maximal effect. Summed up:
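Cells: HepG2 stably carrying PXR-Luc. Medium held 5% charcoal-stripped FBS. Compounds in DMSO added after 5 hr plating, incubated 24 hr, then luminescence quantified with ONE-Glo.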

Assay [7] has as its target Cytochrome P450 2D6 (Homo sapiens) (UniProt P10635). Put plainly: Cytochrome P450 Family 2 Subfamily D Member 6 (CYP2D6) small molecule antagonists: luciferase reporter qHTS assay (AID 1671196). Also: nearly all actives have a fitted effect of over 50% in size. Also: potency is read from the fitted curve at half-maximal effect. As to activity change, negative = inhibition: series mostly up to about 120 µM. In short, it runs like this: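 Enzyme and proluciferin substrate were first combined with test chemical for 10 min at room temperature. Adding NADPH regeneration solution started a 1 h reaction, stopped with luciferin detection reagent and read by luminescence 20 min later.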

Assay [8] addresses Nuclear receptor subfamily 1 group I member 2 (Rattus norvegicus) (UniProt Q9R1A7). Put plainly: Rat pregnane X receptor (rPXR) activation by small molecules, qHTS assay (AID 1346983). Also: nearly all actives have a fitted effect of over 20% in size. Particulars: rPXR luciferase reporter cells, One-Glo luminescence, 24 h; max activation: active compounds read high. Summed up:
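Luminescent readout (One-Glo luciferase, 30 min room temperature) followed 24 hr compound treatment at 37 C of rPXR cells plated 2,000 per well and preincubated 5hr; qHTS format with compounds delivered in DMSO.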

Assay [9] concerns the target Nuclear receptor subfamily 1 group I member 2 (Homo sapiens) (UniProt O75469). Put plainly: CYP3A4 induction through human pregnane X receptor (PXR) by small molecules, qHTS assay (AID 1346984). Also: nearly all actives have a fitted effect of over 40% in size. Summed up:
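Quantitative HTS in DPX-2 cells, i.e. HepG2 transfected with PXR response element and CYP3A4-promoter luciferase. Compounds in DMSO incubated 24hr at 37C; then P450-Glo CYP3A4 substrate, 3uM final, 3hr; One-Glo luminescence.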

For assay [10] the target is unchanged. Description: Human pregnane X receptor (PXR) activation by small molecules, qHTS assay (AID 1346985). Also: nearly all actives have a fitted effect of over 40% in size. In short, it runs like this: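 DPX-2 cells (HepG2 co-transfected with a PXR response element and a CYP3A4-promoter luciferase construct) were seeded at 2,000 per well, rested 5 hr at 37C, then exposed to DMSO-dissolved compounds for 24 hr. Activation was read as luciferase luminescence.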

The source of these data is PubChem BioAssay (Tox21).

Structures are written as SMILES. Unmarked numbers belong to inactive results. Inconclusive results are not listed. The source made the active and inactive calls. Calls follow the shape of the dose curve; as a rule, active = well fitted curve in the direction sought with a large enough effect in the repeat runs; inconclusive = weak or mixed curves; inactive = no such curve, though single readings can be large; an effect the other way counts as inactive or inconclusive.
% is scaled to controls: 0 for no effect and ±100 for the full control effect.

Chain of Cytochrome P450 2D6 (Homo sapiens) (P10635 whole entry, looked up): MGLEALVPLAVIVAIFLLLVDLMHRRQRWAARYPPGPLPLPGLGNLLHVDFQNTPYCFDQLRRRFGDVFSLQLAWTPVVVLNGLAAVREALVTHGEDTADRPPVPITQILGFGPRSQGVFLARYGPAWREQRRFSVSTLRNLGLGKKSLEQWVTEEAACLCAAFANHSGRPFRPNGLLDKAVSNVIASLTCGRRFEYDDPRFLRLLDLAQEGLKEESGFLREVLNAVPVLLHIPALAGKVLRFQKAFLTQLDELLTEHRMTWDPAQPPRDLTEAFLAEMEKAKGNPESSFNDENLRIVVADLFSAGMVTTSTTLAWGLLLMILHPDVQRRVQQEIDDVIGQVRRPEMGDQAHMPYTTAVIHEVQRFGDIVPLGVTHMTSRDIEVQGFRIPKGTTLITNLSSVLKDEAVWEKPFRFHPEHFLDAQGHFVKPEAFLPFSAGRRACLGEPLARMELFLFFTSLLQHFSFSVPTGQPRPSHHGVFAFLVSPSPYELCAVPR
Chain of Nuclear receptor subfamily 1 group I member 2 (Rattus norvegicus) (Q9R1A7 whole entry, looked up): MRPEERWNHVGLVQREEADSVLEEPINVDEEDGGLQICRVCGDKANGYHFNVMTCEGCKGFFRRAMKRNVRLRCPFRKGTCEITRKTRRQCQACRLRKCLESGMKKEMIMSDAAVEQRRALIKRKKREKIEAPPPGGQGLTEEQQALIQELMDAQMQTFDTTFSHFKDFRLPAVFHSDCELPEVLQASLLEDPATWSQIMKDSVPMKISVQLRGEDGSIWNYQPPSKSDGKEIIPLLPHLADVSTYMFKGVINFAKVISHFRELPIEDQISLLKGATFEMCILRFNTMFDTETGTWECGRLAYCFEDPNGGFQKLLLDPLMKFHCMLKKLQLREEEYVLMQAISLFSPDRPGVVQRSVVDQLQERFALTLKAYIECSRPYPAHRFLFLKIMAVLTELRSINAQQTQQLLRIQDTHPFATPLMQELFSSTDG
Chain of Nuclear receptor subfamily 1 group I member 2 (Homo sapiens) (O75469 whole entry, looked up): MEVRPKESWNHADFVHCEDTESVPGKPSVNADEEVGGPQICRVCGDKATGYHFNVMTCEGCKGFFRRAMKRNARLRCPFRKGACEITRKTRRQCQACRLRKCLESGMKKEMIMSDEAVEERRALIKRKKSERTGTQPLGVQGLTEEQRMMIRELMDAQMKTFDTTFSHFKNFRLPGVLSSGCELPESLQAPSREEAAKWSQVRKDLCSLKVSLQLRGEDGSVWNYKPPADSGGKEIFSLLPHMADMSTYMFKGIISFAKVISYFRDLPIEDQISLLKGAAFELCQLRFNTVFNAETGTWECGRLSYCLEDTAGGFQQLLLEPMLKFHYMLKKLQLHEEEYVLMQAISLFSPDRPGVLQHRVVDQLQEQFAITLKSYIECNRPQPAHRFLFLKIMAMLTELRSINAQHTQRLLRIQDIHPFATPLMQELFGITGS

For `CCCCCCCCCCCCCCCC(=O)OC/C=C(C)/C=C/C=C(C)/C=C/C1=C(C)CCCC1(C)C`, the Potency entry in [1], in [3], in [4], in assay [5] and in assay [7] was “inactive” each time. The outcome in assay [2] was inactive. Moreover, the Potency in assay [6] is 24.3 µM (active).

Take `CCCCCCCCC(CO)CCCCCC` (stereo not drawn): the Potency entry in assay [1], in assay [3], in assay [4], in [5], in [6] and in [7] was “inactive” throughout. In addition, in [2], the call was inactive.

For the molecule `O=C(C(=O)c1ccc(Br)cc1)c1ccc(Br)cc1`, the activity change, negative = cytotoxicity in [1] is -1.5% [at 19 µM]; in assay [3] it was 1.57% [at 19 µM]; in assay [5], 2.21% [at 19 µM]. For the same molecule, the caspase activation in assay [2] was -0.0549% [at 19 µM]. In addition, the caspase-3/7 activation in assay [4] is 0.394% [at 19 µM]. The activation in assay [6] is 1.54% [at 19 µM]. Further, in assay [7], the activity change, negative = inhibition was 1.74% [at 23.6 µM].

Take `CCCCCC/C=C/C=O`: the Potency entry in assay [1], in assay [3], in [4], in assay [5], in assay [6] and in assay [7] was “inactive” each time. The call in assay [2] was inactive.

For `CCCCCCCC/C=C\CCCCCCCC(N)=O`, the Potency result in [1], in assay [3], in assay [4] and in assay [5] was “inactive” each time. Besides, the outcome in assay [2] was inactive. The Potency is 15.3 µM (active) in [6] and 50.2 µM (active) in assay [7].

`CC(=O)SCc1ccco1`: the Potency result in [1], in assay [3], in assay [4], in [5], in assay [6] and in assay [7] was “inactive” in each case. Also, the molecule was called inactive in assay [2].

Regarding `Cc1ccc(C(N)=O)cc1N`, the Potency result in [1], in assay [3], in [4], in assay [5], in assay [6] and in assay [7] was “inactive” each time. Besides, in assay [2], the call was inactive.

Consider `CC(C)c1ccc2c(C(C)C)cc(C(C)C)c(S(=O)(=O)O)c2c1`, for which the Potency entry in [1], in assay [3], in [4], in [5] and in assay [7] was “inactive” each time. Moreover, in [2], the call was inactive. Besides, in assay [6], the Potency is 25.2 µM (active).

`CCCCC(CC)COCCCN` (stereo not drawn): the Potency result in [1], in [3], in assay [4] and in [5] was “inactive” each time. Also, in [2], the call was inactive. For the same molecule, the Potency is 60.4 µM (active) in assay [6] and 12.5 µM (active) in assay [7].

With `CCCCOC(=O)/C=C\C(=O)OCCCC`, the Potency result in [1], in [3], in [4], in assay [5], in assay [6] and in [7] was “inactive” throughout. For the same molecule, the result in assay [2] was inactive.

As to `Cc1ncsc1CCO`, the Potency entry in assay [1], in assay [3], in [4], in assay [5], in [6] and in assay [7] was “inactive” throughout. Besides, in [2], the molecule was called inactive.

As for `CC1=CC(=O)/C(=C(/C)O)C(=O)O1`, the Potency result in [1], in assay [3], in [4], in [5], in assay [6] and in assay [7] was “inactive” throughout. Besides, in [2], the call was inactive.

In the case of `CN(C)CCCNCCCN`, the Potency entry in [1], in [3], in assay [4], in assay [5] and in [6] was “inactive” each time. Moreover, the molecule was classed as inactive in [2]. The Potency in assay [7] is 70.7 µM (active).

Turning to `COc1cc(C(C)(C)C)c(O)c(C(C)(C)C)c1`, the Potency entry in assay [1], in [3], in [4], in assay [5], in [6] and in assay [7] was “inactive” throughout. The molecule was classed as inactive in assay [2].

With `Cc1occc1S`, the Potency entry in [1], in [3], in assay [4], in assay [5] and in [7] was “inactive” throughout. In assay [2], the result was inactive. For the same molecule, in [6], the Potency was 61.1 µM (active).

Turning to `CCCCCC(CO)CCC` (stereo not drawn), the Potency entry in [1], in assay [3], in [4], in [5], in assay [6] and in assay [7] was “inactive” throughout. Further, in [2], the molecule was called inactive.

As to `NCc1ccccc1`, the Potency result in [1], in assay [3], in [4], in assay [5] and in assay [6] was “inactive” in each case. The outcome in assay [2] was inactive. Moreover, in assay [7], the Potency is 31.7 µM (active).

Turning to `O=c1c2ccccc2nnn1CCl`, the Potency result in assay [1], in assay [3], in assay [4] and in [5] was “inactive” throughout. Moreover, the call in [2] was inactive. The Potency in [6] is 61.1 µM (active); in assay [7] it was 14.2 µM (active).

Take `CCCCOC(=O)c1ccccc1C(=O)OCC(CC)CCCC` (stereo not drawn): the Potency entry in assay [1], in assay [3], in [4], in assay [5], in [6] and in assay [7] was “inactive” each time. The result in assay [2] was inactive.

Turning to `C[Si](C)O[Si](C)(C)O[Si](C)(C)O[Si](C)C`, the Potency entry in assay [1], in [3], in assay [4], in assay [5], in assay [6] and in assay [7] was “inactive” in each case. In addition, the molecule was classed as inactive in assay [2].

With `CCN(CC)CCOC(=O)C1(c2ccccc2)CCCC1`, the Potency result in [1], in [3], in [4], in assay [5] and in assay [9] was “inactive” each time. The call in [2] was inactive. Besides, the max activation in [8] is 1.06%. The Potency in [7] is 1.38 µM (active).

With `CN1CCC[C@@H]1c1cccnc1`, the Potency result in [1], in [3], in assay [4], in assay [5], in assay [9] and in assay [10] was “inactive” in each case. The result in assay [2] was inactive. In assay [8], the max activation was -0.0949%. In [7], the Potency is 38.9 µM (active).

In the case of `CC(=O)NCCCS(=O)(=O)O`, the Potency result in assay [1], in [3], in [4], in assay [5], in [9] and in assay [10] was “inactive” in each case. Moreover, the Potency result in assay [7] is “inactive”. Besides, the molecule was classed as inactive in assay [2]. Moreover, in assay [8], the max activation was -4.66%.

For `CC(C)CC=O`, the Potency result in assay [1], in assay [3], in assay [4], in assay [5], in assay [6] and in [7] was “inactive” in each case. Besides, the call in assay [2] was inactive.

Consider `Nc1nc(CC(=O)O)cs1`, for which the Potency entry in assay [1], in [3], in [4], in assay [5] and in assay [6] was “inactive” each time. Moreover, the molecule was classed as inactive in assay [2]. Further, in assay [7], the Potency is 28.3 µM (active).

With `CCCC(C)C`, the Potency result in assay [1], in assay [3], in assay [4], in assay [5] and in assay [7] was “inactive” each time. For the same molecule, the result in [2] was inactive.

As to `COc1ccc([C@@H]2Sc3ccccc3N(CCN(C)C)C(=O)[C@@H]2OC(C)=O)cc1`, the Potency result in [1], in assay [3], in assay [4] and in assay [5] was “inactive” in each case. Also, the call in [2] was inactive. Also, the max activation in assay [8] is -0.277%.

Regarding `CC(=O)OCCc1ccccc1`, the Potency entry in assay [1], in assay [3], in assay [4], in assay [5], in assay [6] and in [7] was “inactive” each time. Moreover, the call in assay [2] was inactive.

Regarding `NC(=S)N/N=C/c1cccnc1`, the Potency entry in assay [1], in assay [3], in assay [4], in assay [5], in [9] and in assay [10] was “inactive” throughout. In addition, in [7], the Potency entry is “inactive”. For the same molecule, the outcome in assay [2] was inactive. Besides, the max activation in assay [8] was -5.63%.
